The values below come from PubChem BioAssay AID2685 (National Center for Advancing Translational Sciences (NCATS), 2010).

Hit rate of the full screen: of about 320,000 compounds, about 2,100 (0.66%) were called active. Another 53% or so got no clear call; they are omitted. Calls come from the whole dose curve; as a rule, active = well fitted inhibition curve with a large enough effect in the signal ratio, with a control signal flat (not every such curve was filed as active); inconclusive = small, poorly fitted or top-dose-only effect, or effect the other way, or a change in a side signal; inactive = flat fitted curve, though single readings scatter; the % refers to the signal ratio. Only a selection was taken, and actives are over-represented in it overall.
Potency is the fitted concentration of half-maximal effect.

A short description of the experiment: qHTS Assay for Lipid Storage Modulators in Drosophila S3 Cells.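 For cell number change: cells counted by Cell Tracker Red CMTPX staining in the red channel.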 For lipid storage change, negative = inhibition: % is set by controls: 0 for no effect and ±100 for the full control effect. The note with it: BODIPY lipid droplet fluorescence, 18-24 h, cells fed with added oleic acid; cell number change: measured here: cell count max response; series mostly up to 46.1 µM; lipid storage change, negative = inhibition: at the top concentration. The essentials: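 Drosophila S3 cells got compounds at several concentrations plus oleic acid (400 uM solution). Laser-scanning cytometry with 488 nm excitation read lipid droplets at 500-530 nm and cells at 575-640 nm. Percent activity was relative to 20 uM Triacsin C.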
With `Cc1cccc(C)c1NC(=S)N(CCN(C)C)Cc1cccs1`, the “lipid storage change, negative = inhibition” value is 0.695% (inactive) and the cell number change turned out to be -10.3%.

As for `CC(NC(=O)CN(c1ccc(Br)cc1)S(C)(=O)=O)c1ccccc1` (centres undefined), the “lipid storage change, negative = inhibition” value was -4.37% (inactive) and the cell number change is 6.99%.

Consider `COc1ccc(/C=c2/sc3n(c2=O)C(c2ccccc2OC)C2=C(N=3)c3ccccc3CC2)cc1O` (centres undefined), for which the “lipid storage change, negative = inhibition” value was 15.6% (inactive) and the cell number change was determined as -22.9%.

On to `COc1ccc(Cc2noc(CN3CCN(Cc4csc(C)n4)CC3)n2)cc1OC`, for which the “lipid storage change, negative = inhibition” value is 19.7% (inactive) and the cell number change was 3.13%.

`COc1ccc(-c2nc(CS(=O)(=O)CC(=O)NCc3ccccc3Br)c(C)o2)cc1`: the “lipid storage change, negative = inhibition” value is -6.39% (inactive) and the cell number change is 11.5%.

On to `CC(=O)NNc1[nH]c2c(c(=O)c1[N+](=O)[O-])c(=O)n(C)c(=O)n2C`, for which the “lipid storage change, negative = inhibition” value was -5.91% (inactive) and the cell number change was -5.05%.

Regarding `Cc1nc2nc(SCc3ccccc3)[nH]n2c(=O)c1CCC(C)C`, the “lipid storage change, negative = inhibition” value was -19.4% (inactive) and the cell number change is 19.7%.

Consider `CCOc1ccc(NC(=O)CN2C(=O)CSC(C)C2=O)cc1` (centres undefined), for which the compound was classed as inactive and the cell number change was found to be 8.89%.

For the compound `COc1cccc(N2CCN(C(C)C(=O)NC34CC5CC(CC(C5)C3)C4)CC2)c1` (centres undefined), the Potency is 1.3 µM (active) and the cell number change is -27.6%.

`O=C(CN1CCN(CC(=O)Nc2ccccn2)CC1)Nc1ccccn1`: the Potency is 29.1 µM (active) and the cell number change is 1.87%.

With `CC1CCN(CC(=O)Nc2nc(-c3ccccc3)cs2)CC1`, the “lipid storage change, negative = inhibition” value was -4.89% (inactive) and the cell number change was 10.6%.

Regarding `COc1ccc(C)cc1NC(=O)NCCC1=CCCCC1`, the result was inactive.

Consider `c1ccc(-c2csc3ncnc(NCCN4CCOCC4)c23)cc1`, for which the “lipid storage change, negative = inhibition” value is -15.7% (inactive) and the cell number change was -69.5%.

Regarding `CCOc1cc(/C=C2\SC(=Nc3ccc(F)cc3)N(c3ccc(F)cc3)C2=O)ccc1OCC(=O)O`, the “lipid storage change, negative = inhibition” value is 11.8% (inactive) and the cell number change is -5.36%.

Turning to `O=C(Nc1ccc(OC(F)F)cc1)c1ccccn1`, the call was inactive and the cell number change was 7.91%.

As for `Cc1ccccc1NC(=O)C(C)Sc1nnc(-c2ccncc2)n1CC1CCCO1` (centres undefined), the Potency is 2.31 µM (active) and the cell number change is 3.95%.

Regarding `NS(=O)(=O)c1cc(Cl)c(NC(=O)COC(=O)c2ccccn2)c(Cl)c1`, the “lipid storage change, negative = inhibition” value is 8.46% (inactive) and the cell number change was 16.5%.

For `O=C(C1=C(O)C(=O)N(CCN2CCOCC2)C1c1ccc([N+](=O)[O-])cc1)c1cccs1` (centres undefined), the “lipid storage change, negative = inhibition” value is -23.9% (inactive) and the cell number change is 22.6%.

As to `COc1ccc(/C(C)=C2\SC(=S)N(CCC(=O)O)C2=O)cc1`, the Potency is 16.4 µM (active) and the cell number change was 7.05%.

As to `COC(=O)CSc1n[nH]c(=S)s1`, the “lipid storage change, negative = inhibition” value was -3.44% (inactive) and the cell number change was determined as -9.98%.

`CC(=O)Nc1ccc(NC(=O)CSc2ccc([N+](=O)[O-])cn2)cc1`: the “lipid storage change, negative = inhibition” value is 8.29% (inactive) and the cell number change was 0.135%.

`O=C(CSc1ccccc1)Nc1nnc(COc2ccc(Cl)cc2)s1`: the Potency is 9.2 µM (active) and the cell number change was -4.77%.

With `CCC1=NN2C(=N)/C(=C/c3ccc(OS(=O)(=O)c4ccc(C)cc4)c(OC)c3)C(=O)N=C2S1`, the “lipid storage change, negative = inhibition” value was 3.12% (inactive) and the cell number change was 5%.

Turning to `O=S(=O)(c1ccc(Br)cc1)c1nc(-c2ccccc2)oc1NCCN1CCOCC1`, the “lipid storage change, negative = inhibition” value was 0.674% (inactive) and the cell number change is 2.89%.

For the compound `Cc1nn(C)c(C)c1S(=O)(=O)N(CC(=O)NCCN1CCOCC1)c1ccc(C(C)C)cc1`, the “lipid storage change, negative = inhibition” value is 7.54% (inactive) and the cell number change was 12.7%.

Turning to `CCc1ncc(CN2CCCC(C(=O)Nc3cccc(-c4ccc(F)cc4)c3)C2)cn1` (centres undefined), the Potency was 20.6 µM (active) and the cell number change is -24.6%.

Take `CCCC[C@@H]1CNC(=O)C(=O)N1CCc1cc(C(F)(F)F)cc(C(F)(F)F)c1`: the “lipid storage change, negative = inhibition” value is 0.436% (inactive) and the cell number change came out at 3.93%.

As to `CCOc1ccccc1OCCCC(=O)N1CCN(S(=O)(=O)c2ccc(C)cc2)CC1`, the “lipid storage change, negative = inhibition” value was 11.4% (inactive) and the cell number change amounted to -13.5%.

Regarding `COCCNC(=O)c1ccc(CSCc2cccc(Cl)c2)o1`, the “lipid storage change, negative = inhibition” value was 11.7% (inactive) and the cell number change was 7.62%.

As to `C=CCNC(=O)c1ccc(N(Cc2ccccc2)S(C)(=O)=O)cc1`, the “lipid storage change, negative = inhibition” value is -16.3% (inactive) and the cell number change was -6.36%.

As to `CCOC(=O)c1sc(=NC(=O)c2cccc(C)c2)n(C)c1C`, the “lipid storage change, negative = inhibition” value was 3.79% (inactive).

In the case of `CCCCn1c(SCC(=O)NCc2ccco2)nc2c1c(=O)n(C)c(=O)n2C`, the “lipid storage change, negative = inhibition” value was -0.0096% (inactive) and the cell number change was -2.87%.

As for `O=C(c1c[nH]c(C(=O)C(Cl)(Cl)Cl)c1)c1ccccc1Br`, the “lipid storage change, negative = inhibition” value is -13.6% (inactive) and the cell number change was 7.04%.

Consider `COc1ccc(NC2CCCN(C(=O)CCOc3ccccc3)C2)cc1` (centres undefined), for which the call was inactive and the cell number change was 2.67%.

With `Cc1nnc2n1CCCCC2`, the “lipid storage change, negative = inhibition” value was 4.69% (inactive) and the cell number change is 4.65%.

Turning to `COc1ccc(NC(C)=[N+](C)CCNS(=O)(=O)c2ccc(Cl)cc2)cc1`, the call was inactive.

With `Cn1c(=O)[nH]c(=O)c2c1nc(SCCN1CCCCC1)n2Cc1ccccc1`, the “lipid storage change, negative = inhibition” value is 18.7% (inactive).

In the case of `CCOC(=O)c1sc2nc3n(c(=O)c2c1C)CCCCC3`, the “lipid storage change, negative = inhibition” value was 14.1% (inactive) and the cell number change is -6.59%.

In the case of `Cc1ccc(C)c(CN2CCC(CNC(=O)Nc3ccc(F)c(Cl)c3)CC2)c1`, the “lipid storage change, negative = inhibition” value is -20.7% (inactive) and the cell number change was -7.91%.

As to `COc1cc(Cl)c(S(=O)(=O)NCCCn2ccnc2)cc1Cl`, the “lipid storage change, negative = inhibition” value is -3.68% (inactive) and the cell number change came to 29%.

With `O=C(CN1CCc2ccccc21)NC(=O)NCc1ccco1`, the Potency was 6.51 µM (active) and the cell number change was determined as 0.297%.

As for `CC(=O)Nc1cccc(C(=O)NC2CCCc3c2cnn3-c2ccc(C(C)(C)C)cc2)c1` (centres undefined), the compound was called inactive and the cell number change was -22.8%.

In the case of `CCC(=O)N1CCN(c2ccc(Cl)cc2NC(=O)Cc2ccccc2)CC1`, the outcome was inactive and the cell number change was 12.9%.

As to `CCCCN(C(=O)c1ccc(NC2CC2)c([N+](=O)[O-])c1)c1c(N)n(CCCC)c(=O)[nH]c1=O`, the “lipid storage change, negative = inhibition” value was 2% (inactive).

Take `O=C(CCCCC(=O)NCCc1ccccc1)NCCc1ccccc1`: the “lipid storage change, negative = inhibition” value is -26.6% (inactive) and the cell number change worked out at -15.5%.

Take `CCN(CC)C(=O)CSc1nc(N)c(C#N)c(-c2cccs2)c1C#N`: the “lipid storage change, negative = inhibition” value was -6.5% (inactive) and the cell number change is -4.19%.

On to `CC12C(=O)N(n3cnnc3)C(=O)C1C1C=CC2C1` (centres undefined), for which the Potency is 18.4 µM (active) and the cell number change was 2.58%.
